About 1,100 (52%) of roughly 2,100 compounds were called active. About 29% were inconclusive and are not listed. Calls come from the whole dose curve; as a rule, active = well fitted inhibition curve with a large enough effect; inconclusive = small, poorly fitted or top-dose-only effect; inactive = no such curve, though single readings can be large or run the other way. So high a share suggests a set chosen from earlier hits. This is one part of the list.
Biological target: DNA dC->dU-editing enzyme APOBEC-3F (Homo sapiens) (UniProt Q8IUX4)
Experiment: qHTS for inhibitors of Vif-A3F interactions: Cherry picks counterscreen; note: nearly all actives have a fitted effect of over 65% in size
Settings: HeLa A3F-eYFP/Vif cells, eYFP fluorescence, 24 h; series mostly up to 46.1 µM
How it was run: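 Rescue of Vif-driven A3F-eYFP degradation read as cellular eYFP fluorescence after 24 h compound exposure (several concentrations) in stable HeLa cells; MG132 (2 mM stock) as positive control.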
Potency is the fitted concentration of half-maximal effect.

DNA dC->dU-editing enzyme APOBEC-3F (Homo sapiens), sequence (Q8IUX4 whole entry, looked up): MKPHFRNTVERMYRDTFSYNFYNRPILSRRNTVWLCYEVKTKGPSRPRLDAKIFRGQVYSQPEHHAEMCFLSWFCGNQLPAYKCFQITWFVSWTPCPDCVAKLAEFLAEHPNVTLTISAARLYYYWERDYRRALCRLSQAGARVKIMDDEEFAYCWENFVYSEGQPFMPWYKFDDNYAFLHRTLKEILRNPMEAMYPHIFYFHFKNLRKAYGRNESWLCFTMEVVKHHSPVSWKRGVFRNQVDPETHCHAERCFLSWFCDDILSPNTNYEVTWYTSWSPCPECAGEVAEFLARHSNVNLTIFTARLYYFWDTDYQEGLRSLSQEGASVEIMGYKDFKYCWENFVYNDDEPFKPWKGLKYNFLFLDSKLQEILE

Compound	Potency
COc1cc2c(c(OC)c1OC)-c1ccc(N(C)CC(OC)OC)c(=O)cc1[C@@H](NC(C)=O)CC2	1.12 µM (active)
Cc1cccc(C(=O)Nc2nnc(C3=COCCO3)o2)c1	inactive
COC(=O)C1=COC(C)C2CN3CCc4c([nH]c5cc(OC)c(OC)cc45)C3CC12 (configuration not stated)	inactive
COc1ccc2cc(C(=O)C3CCCN(Cc4ccccn4)C3)ccc2c1 (configuration not stated)	inactive
CCc1nc(Nc2ccc3nccnc3c2)c2oc3ccccc3c2n1	23.1 µM (active)
O=C(NCCc1ccccc1Cl)c1ccc(Cn2c(=O)c3cccn3c3cccnc32)cc1	18.4 µM (active)
C[C@H]1CN([C@@H](C)CO)C(=O)Cc2cc(NC(=O)CCC(F)(F)F)ccc2O[C@H]1CN(C)S(=O)(=O)c1ccc(F)cc1	12.5 µM (active)
O=C(/C=C/c1ccc(Cl)cc1)c1ccc([N+](=O)[O-])o1	9.94 µM (active)
Cc1nn(-c2ccc(F)cc2)c(Cl)c1/C=C1\C(=O)Nc2ccccc21	5.59 µM (active)
CN1/C(=C/C=C(C#N)C#N)C(C)(C)c2ccccc21	2.91 µM (active)
CCOC(=O)c1[nH]c(C)c(C(=O)Nc2ccccc2F)c1C	3.14 µM (active)
Nc1ccc2nc(-c3ccccc3)c(-c3ccccc3)nc2c1	inactive
COc1ccc(S(=O)(=O)NN(C)c2nc(C(F)(F)F)nc3ccccc23)cc1	11.2 µM (active)
C=CCOC(=O)C1=C(C)Nc2nnnn2C1c1cccs1 (configuration not stated)	inactive
CCN(CC)c1ccc(/C=C2\C(=N)N3N=C(CC(=O)N4CCOCC4)SC3=NC2=O)cc1	0.0353 µM (active)
Cc1sc2ncn(CC(=O)NCc3ccccc3)c(=O)c2c1C	inactive
CC(=O)c1c(C)oc2c1cc(NS(=O)(=O)c1ccc(Br)cc1)c1ccccc12	2.91 µM (active)
CCN(C)c1ccc(/C=C/c2ccnc3ccccc23)cc1	23.1 µM (active)
COc1cccc(/C=N/NC(=O)c2cc3c(OC)c(OC)ccc3[nH]2)c1OC	3.53 µM (active)
Cc1ccc2nc3c(cc(S(=O)(=O)c4ccccc4)c(=N)n3Cc3ccco3)c(=O)n2c1	inactive
CCc1cc(/C=C/c2ccnc3ccccc23)ccc1N(C)C	20.6 µM (active)
Cc1cc(C(F)(F)F)c(C#N)c(SCC(=O)Nc2nc3ccccc3s2)n1	16.4 µM (active)
CC(C)C1C(=O)N(Cc2cn(CCC3OCCCO3)nn2)CCS(=O)(=O)N1Cc1ccc(-c2cccc(CO)c2)cc1 (configuration not stated)	inactive
CCc1sc(-c2cc3ccc(O)cc3oc2=O)nc1-c1ccc(C)cc1	inactive
COc1cc(C2Nc3ccc4ncccc4c3C3=C2C(=O)CCC3)cc(OC)c1O (configuration not stated)	15.8 µM (active)

Compound	Potency
Cc1ccc(O)c(NC(=O)c2cc(-c3ccccc3O)no2)c1	20.6 µM (active)
Cc1ccc(C)c(Nc2nn3c(=O)c4ccc(C(=O)NCc5cccs5)cc4nc3s2)c1	20.6 µM (active)
Cc1ccc(/C=N/NC(=O)c2ccc3ccccc3c2)s1	2.23 µM (active)
O=[N+]([O-])c1ccc(Oc2cccc3cccnc23)c([N+](=O)[O-])c1	14 µM (active)
CC[N+](C)(C)c1ccc(/C=C/c2ccncc2)cc1	20.6 µM (active)
Cc1ccc(C(=O)c2cc([N+](=O)[O-])ccc2N2CCN(C)CC2)cc1	4.98 µM (active)
c1ccc(N=Nc2ccc3cccccc2-3)cc1	15.8 µM (active)
Cc1ccc(N=C2NC(=O)/C(=C/c3cccn3C)S2)cc1	15.8 µM (active)
C=CCOc1ccc2nc(NC(=O)OC)[nH]c2c1	2.5 µM (active)
C=CCN1C(=O)/C(=C2/Sc3ccc(OC)cc3N2CC)SC1=S	13 µM (active)
Cc1cc(NC(=O)CSc2nc(-c3cccs3)nc3ccccc23)no1	0.994 µM (active)
O=C(O)c1ccc(N/N=C/C(Br)=C/c2ccccc2)cc1	inactive
c1cncc(-c2nc(NCc3cccs3)c3ccccc3n2)c1	inactive
CCOC(=O)Nc1cc2c(c(N)n1)N=C(c1ccccc1)CN2	0.116 µM (active)
COc1cc(C2Oc3ccccc3C=C2[N+](=O)[O-])cc(OC)c1OC (configuration not stated)	15.8 µM (active)
COc1ccc2nc3ccccc3nc2c1NC(=O)c1ccc(Cl)cc1	23.1 µM (active)
CCOc1ccc(NC(=O)/C(C#N)=C/c2ccc(N3CCCC3)c(C)c2)cc1	5.8 µM (active)
Cc1ccc2c(Cl)c(C)c(N3CCCC3)nc2n1	inactive
N#C/C(=C\c1ccc(N2CCOCC2)o1)C(=O)NCCc1ccccc1	inactive
CCOC(=O)N1CCC(Nc2nc3ccccc3nc2NS(=O)(=O)c2ccc(Cl)cc2)CC1	23.1 µM (active)
Cc1cc(C)cc(C(=O)N2CC(=O)Nc3ccccc32)c1	0.994 µM (active)
CC(=O)Nc1cccc(-c2ccnc3c2CC(C)(C(=O)Nc2cccc(C(C)=O)c2)O3)c1 (configuration not stated)	9.94 µM (active)
CCN(CC)c1ccc(/C=C/c2ccnc3ccccc23)cc1	23.1 µM (active)
C=CCn1cc(/C=C/c2cc[n+](C)cc2)c2ccccc21	0.198 µM (active)
Cc1ccc(C(=O)NCCn2c(N)c(C#N)c3nc4ccccc4nc32)cc1	18.4 µM (active)

Compound	Potency
CN(C)c1ccc(/C=C2\SC(N3CCCCC3)=NC2=O)cc1	23.1 µM (active)
Cc1ccc2nsnc2c1NC(=O)c1ccc(-c2cc(Cl)ccc2Cl)o1	14 µM (active)
CN1C2=CC=CC=CC2=[N+](C)C12C([N+](=O)[O-])=CC(=[N+]([O-])[O-])C=C2[N+](=O)[O-] (configuration not stated)	12.5 µM (active)
C(=Cc1c[nH]c2ccccc12)c1nccc2ccccc12	20.6 µM (active)
CCNc1ccc(Br)cc(C(=O)/C=C/c2ccc3c(c2)OCO3)c1=O	18.4 µM (active)
Cc1c(C(=O)Nc2ccc(C(C)C)cc2)sc2nc3n(c(=O)c12)CCC3	inactive
Cc1cc2nc3c(=O)n(Cc4ccccc4)c(=O)[nH]c3nc2cc1N	0.125 µM (active)
CCCCNc1c(-c2ccc(SC3CCCCC3)cc2)nc2cnccn12	4.44 µM (active)
COc1ccc(NC(=O)CSc2nc3c(oc4ccccc43)c(=O)n2Cc2ccco2)cc1Cl	18.4 µM (active)
Cc1[nH]c2ccccc2c1/C=C/c1ccnc2ccccc12	3.26 µM (active)
CCC(C)n1c(NC(=O)c2ccccc2)c(C#N)c2nc3ccccc3nc21 (configuration not stated)	18.4 µM (active)
CC[n+]1c(C=C2C=C(C)OC(C)=C2)sc2ccccc21	4.61 µM (active)
Cc1[nH]c2ccccc2c1/C=N/Nc1ccc([N+](=O)[O-])cc1	9.2 µM (active)
COc1ccccc1Nc1cc2cc(Br)ccc2c(=O)[nH]1	7.04 µM (active)
CCOC(=O)c1ccc(NC(=O)CSc2nc(-c3ccc(F)cc3)cc(C(F)(F)F)c2C#N)cc1	18.4 µM (active)
Cc1cc(C)c2nc(SCC(=O)N3CC(=O)Nc4ccccc43)c(C#N)cc2c1	3.14 µM (active)
COc1ccc(NC(=O)c2sc3nc(-c4cccnc4)ccc3c2N)cc1OC	5.8 µM (active)
Cc1c2ccccc2nc2c(F)c(NC(C)C)c(F)c(F)c12	6.51 µM (active)
CCOc1cc(C#N)c(NC(=O)c2cccnc2)cc1OCC	3.53 µM (active)
COc1cc(C2C3=C(COC3=O)Oc3cc4c(cc32)OCO4)ccc1OC(C)=O (configuration not stated)	3.14 µM (active)
COc1ccc2oc(=O)c(-c3nc4ccccc4o3)cc2c1	14.6 µM (active)
COC(=O)c1ccc(Oc2cc(C)nc(SC)n2)cc1	2.8 µM (active)
CC(=O)c1cccc(-c2ccnc3c2CC(C(=O)Nc2ccc(Cl)cc2)O3)c1 (configuration not stated)	4.98 µM (active)
COc1cc(C2Sc3ccccc3NC3=C2C(=O)OC3)cc(OC)c1OC (configuration not stated)	17.7 µM (active)
COc1ccc(NC2=CC(=O)CC(c3ccccc3)C2)c(OC)c1 (configuration not stated)	5.59 µM (active)

Compound	Potency
CCCCN1C(=O)/C(=C/C=C2\Oc3ccccc3N2CC)SC1=S	inactive
CCc1ccc(N=Nc2ccc(O)c3[nH]cnc23)cc1	8.2 µM (active)
CCN(CC)c1ccc(/C=C/c2ccccn2)cc1	20.6 µM (active)
C=CCN=c1scc(-c2ccc(F)cc2)n1/N=C/c1ccccn1	inactive
N#CC1=C(N)Oc2ccc3ccccc3c2C1c1cccnc1 (configuration not stated)	2.8 µM (active)
Cc1ccc(CNC(=O)C2CC(c3cc(C(F)(F)F)cc(C(F)(F)F)c3)=NO2)o1 (configuration not stated)	7.04 µM (active)
N#Cc1cccc(NC(=O)CSc2ccc3c4c(cccc24)C(=O)c2ccccc2-3)c1	11.6 µM (active)
CCOc1ccc(CNC(=O)c2ccccc2NC(=O)c2nsc3ccccc23)cc1	16.4 µM (active)
CC(C)NC(=S)N/N=C1\CCCCc2ccccc21	inactive
COc1cc(C(=O)OCC(=O)Nc2ccc(N3CCOCC3)cc2)ccc1OCC(C)C	inactive
Cc1cc(/C=C2\SC(=S)N(Cc3ccco3)C2=O)c(C)n1-c1ccccc1	23.1 µM (active)
CSc1nc(N)c(C#N)c(-c2ccccc2Cl)c1C#N	inactive
CCOC(=O)COn1c(=O)c(-c2ccc(Br)cc2)[n+]([O-])c2ccccc21	inactive
Cc1ccc(/C=N/NC(=O)c2cc(C)oc2C)cc1	7.04 µM (active)
COc1ccc(C(=O)N/N=C/c2ccccc2OC(=O)c2ccccc2)cc1	3.96 µM (active)
COc1cc(C2Nc3ccc4ncccc4c3C3=C2C(=O)CCC3)ccc1O (configuration not stated)	7.04 µM (active)
COc1ccc2cc(-c3nc(Cl)c4c5c(sc4n3)CC(C)CC5)c(=O)oc2c1 (configuration not stated)	20.6 µM (active)
CC1(C(=O)NCc2ccccc2)Cc2c(-c3ccc(C(N)=O)cc3)ccnc2O1 (configuration not stated)	7.9 µM (active)
O=C(Nc1nc2ccc(S(=O)(=O)N3CCCC3)cc2s1)C1CCCCC1	4.44 µM (active)
Cc1ccc(C(=O)NC2c3ccccc3-c3ccccc32)cc1	3.96 µM (active)
O=C1c2cccc3c(N4CCCCC4)ccc(c23)C(=O)N1c1ccccc1O	inactive
CC(C)OC(=O)c1cc(C(=O)c2cc(F)ccc2O)coc1=N	20.6 µM (active)

Reference: PubChem BioAssay AID651815 (National Center for Advancing Translational Sciences (NCATS), 2012)
